High-throughput results deposited in PubChem BioAssay by National Center for Advancing Translational Sciences (NCATS).
Sampled rows, rich in hits. Any-hit rate of the full collection: about 12%.
SARS PLpro yeast: qHTS of Yeast-based Assay for SARS-CoV PLP; Potency, µM (titrated, usually from 32.9 µM), for inactives: top-dose activity, positive = growth rescue, actives largely listed as activators; S. cerevisiae expressing SARS-CoV PLpro, growth rescue; 330,000 tested, 0.19% active; further: potency means the concentration at half of the fitted maximal effect; 0% is about no effect; nearly all actives have a fitted effect of over 55% in size
Shiga toxin inh: A qHTS for Small Molecule Inhibitors of Shiga Toxin; Vero cells, Shiga toxin protein synthesis inhibition reporter; inhibition, % at 38.7 µM; 290,000 tested, 9.2% active; AID 2315, 2010; in the data active means inhibition mostly above about 28%, no sharp cut-off; inactive means mostly below about 43%; further: 0% is about no effect
NS1 inh: qHTS Assay for Inhibitors of Influenza NS1 Protein Function. Potency, µM (highest dose often 46.1 µM), for the others: top-dose activity, positive = more growth. 270,000 tested, 0.4% active. AID 2326, 2010; further: potency means the concentration at half of the fitted maximal effect; actives are rising curves; nearly all actives have a fitted effect of over 50% in size
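A cell-based growth assay was used: compounds that relieve NS1-induced slow growth of budding yeast raise OD600. Assay medium was yeast nitrogen base with ammonium sulphate and -URA supplement, pH 6.0, with 2% galactose.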
CHX counter: Cycloheximide Counterscreen for Small Molecule Inhibitors of Shiga Toxin; cell reporter, cycloheximide protein synthesis inhibition counterscreen; max response, %; 300,000 tested, 12% active; AID 2314, 2010; in the data active means max response mostly above about 13%, no sharp cut-off; inactive means mostly below about 14%; further: read at 38.3 µM for the half of the compounds with a filed dose; 0% is about no effect
The depositor's hits bear a star; u = inconclusive; x = not tested or not shown; + = active, no number. Unless noted, the call rests on the fitted dose curve.

SMILES	SARS PLpro yeast	Shiga toxin inh	NS1 inh	CHX counter
CN(CC(=O)Nc1ccccc1Br)C(=O)CCC1CCCC1	2%	45*	2%	57*
Cc1noc(NS(=O)(=O)c2ccc(NC(=O)NC(C)(C(F)(F)F)C(F)(F)F)cc2)c1C	0%	-3	-4%	-1
CCN(CC)S(=O)(=O)c1cccc(C(=O)NC(C(=O)Nc2nnc(C3CC3)s2)C(C)C)c1 (configuration not stated)	-4%	3	-80%	7
O=C(Cc1cccs1)Nc1cccc(-c2nc3ccccc3o2)c1	0%	2	-18%	23
O=C(O)CCNC(=O)/C(=C/C=C/c1ccccc1)NC(=O)c1ccccc1	0%	-9	x	-2
CC(C)CCNC(=O)C1CC(c2ccccc2C(F)(F)F)=NO1 (configuration not stated)	-3%	24	-5%	-4
CCOc1ccc(/C=C/C(=O)c2cc(Br)ccc(=O)c2O)cc1	-82%	9	-28%	9
CCN(C(=O)Cn1ccc(C(F)(F)F)n1)c1c(N)n(Cc2ccccc2)c(=O)[nH]c1=O	1%	x	x	x
Cc1cc2c(C)nc(N/N=C/c3ccc(F)cc3)nc2o1	-13%	25	3%	18*
Cc1csc(NC(=O)c2ccc(C(=O)Nc3nc(C)cs3)cc2)n1	-1%	-6	3%	7
C/C(CC(=O)Nc1cccc(C(F)(F)F)c1)=N\NC(=O)C1CCCCC1	0%	55	2%	27*
CCc1ccc(-c2csc(-c3c[nH]c4ccccc34)n2)cc1	-16%	38*	-6%	62*
COc1cc([N+](=O)[O-])c(C(=O)N2CCOCC2)c([N+](=O)[O-])c1	12%	-8	1%	-5
O=C(Nc1nnc(C2CCCCC2)s1)c1ccc(Br)s1	-1%	-3	1%	7
COc1ccc(CC(=O)N2CCCC(CNC(=O)c3ccccc3Cl)C2)cc1 (configuration not stated)	0%	33*	4%	12
CNc1ccccc(C(=O)/C=C/c2ccccc2OC)c1=O	-8%	55*	6%	31*
CCc1nc2ccc(C(=O)N(C)CC(=O)Nc3ccc(F)c(F)c3F)cc2nc1CC	1%	x	x	x
COc1ccc(NC(=O)c2cnn(-c3ccccc3)c2C)cc1	-3%	x	-26%	36*
CSc1ccc(C(=O)N2CCC(CCC(=O)NC3CC3)CC2)cc1	-5%	-5	0%	-3
CN(c1cccc(Cl)c1)S(=O)(=O)c1cccc(C(=O)Nc2nc3ccccc3[nH]2)c1	-9%	32	30%	24*
O=C(CSc1nc(-c2ccc(F)cc2)cs1)NCCN1C(=O)CSC1=O	-2%	27	x	13
COc1ccc2nc(N/C(N)=N/C(=S)Nc3cccc(C)c3)nc(C)c2c1	u	7	u	-2
Cc1c(C(=O)O)sc2nc3n(c(=O)c12)CCC(C)CC3 (configuration not stated)	8%	1	0%	-5
C/C(CC(=O)Nc1ccc2c(c1)OCO2)=N\NC(=O)OC(C)(C)C	0%	-5	x	18
COc1ccccc1NC(=O)Nc1nnc(C(C)c2ccccc2)s1 (configuration not stated)	-2%	12	12%	2
SMILES	SARS PLpro yeast	Shiga toxin inh	NS1 inh	CHX counter
O=C(Nc1ccc2c(c1)nc1n2CCOC1)C1CCCCC1	-2%	81*	-4%	29*
CC(=O)Nc1ccc(/C=N/Nc2nc3ccccc3[nH]2)cc1	u	62*	0%	50*
O=C(CSc1ccc(Br)cc1)Nc1ccccc1N1CCOCC1	1%	-9	-8%	-1
Cc1ccc(S(=O)(=O)/N=C(/NNC(=O)c2cccc(Cl)c2)c2ccccc2)cc1	1%	99*	-31%	33*
COc1cccc(CNC(C)(C)CO)c1OCc1ccc(Cl)cc1	-1%	-10	0%	-3
COc1ccc2oc(=N)c(C(=O)Nc3ccc(F)cc3)cc2c1	1%	14	2%	-3
CC(=O)Nc1sc(N/N=C/c2ccc(C)cc2)nc1-c1ccc(C)cc1	10%	71*	8%	52*
Cc1ccc(F)c(NC(=S)Nc2cccc3ccccc23)c1	13%	58*	25%	36*
Cc1c(-c2cc(C(=O)O)no2)cnn1C	-1%	50*	3%	29*
CN(C)c1nc(NC(C)(C)C)nc(NC(C)(C)C)n1	2%	11	x	-5
CCc1cccc(NC(=O)C2CCCN2S(=O)(=O)c2ccccc2C(F)(F)F)c1 (configuration not stated)	2%	x	x	x
COCCNC(=O)c1cc(-c2ccccc2)nn1Cc1cc(C)no1	-8%	x	x	x
CC(/C=N/NC(=O)c1cc(C(C)C)[nH]n1)=C\c1ccccc1	-15%	18	16%	-1
Cc1ccc(N2CC(C(=O)NCc3n[nH]c(=O)c4ccccc34)CC2=O)cc1 (configuration not stated)	2%	x	x	x
Cc1cc(Cl)ccc1OCC(=O)N1C(C)CCCC1C (configuration not stated)	-11%	73*	-30%	20*
O=C1CC[C@](CCc2nc3ccccc3[nH]2)(c2ccccc2)C(=O)N1	x	x	0%	x
Cc1ccc(NC(=S)N2CCCCCC2)c(C)c1	4%	25	0%	18*
CCOC(=O)c1sc(NC(=O)COc2ccc3c(c2)OCO3)nc1C	-1%	-7	0%	-3
O=c1c(Br)c(N2CCCCC2)cnn1-c1ccccc1	0%	116*	x	21*
COc1ccc(C2/C=C\CN(S(=O)(=O)/C=C/c3ccccc3)CC(=O)N2Cc2ccc(F)cc2)cc1 (configuration not stated)	-3%	-1	u	1
Cc1ccc(/C=C2/SC(=S)N(CCCC(=O)Nc3ccc(O)cc3)C2=O)cc1	-2%	25*	-4%	31*
COc1ccccc1C(=O)N/N=C(\C)CC(=O)Nc1ccc2c(c1)OCCO2	-1%	30	-4%	9
CS(=O)(=O)c1ncc(Cl)c(C(=O)Nc2ccc(OC(F)F)cc2)n1	-13%	-6	-62%	-8
NS(=O)(=O)c1cccc(NC(=O)Nc2ccc(Cl)cc2)c1	-2%	87*	-32%	36*
COc1ccc(C2=NN(C(=O)c3ccccc3)C(c3cccc([N+](=O)[O-])c3)C2)cc1 (configuration not stated)	0%	-2	12%	-3
SMILES	SARS PLpro yeast	Shiga toxin inh	NS1 inh	CHX counter
CCCCn1nnc(NC(=O)c2ccc(-c3ccccc3)cc2)n1	4%	+	-1%	41*
NC(=S)Nc1cnc2ccccc2c1	1%	56*	4%	27*
COc1c2c(cc3ccc(=O)oc13)CCO2	2%	x	-17%	-4
COc1ccc(Nc2n[nH]c(C)c2[N+](=O)[O-])cc1	-1%	100*	-4%	32*
NS(=O)(=O)c1ccc(NC(=O)COC(=O)CCC2CCCC2)cc1	0%	13	x	7
Cc1cc(O)c(NC(=O)c2ccco2)cc1C	-26%	99*	-31%	57*
Cc1cc(NC(=O)c2cccc(S(=O)(=O)N3CCOCC3)c2)no1	-6%	-14	4%	-1
